# Screening data (PubChem BioAssay)
# Hits are enriched below; roughly 2.6% of the tested compounds scored in any of these assays.
# Cruzain Triton: qHTS Assay for Promiscuous and Specific Inhibitors of Cruzain (with detergent). purified cruzain, Z-FR-AMC fluorescence, 0.01% Triton. Potency, µM, inactives show max response, negative = inhibition, usual class: inhibitors. actives 0.43% (n = 200,000). AID 1478, 2009;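 further: plate controls were neutral wells for no effect and buffer without enzyme for full effect; nearly all actives have a fitted effect of over 40% in size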
# Target sequence (P25779 123-467 limits assumed): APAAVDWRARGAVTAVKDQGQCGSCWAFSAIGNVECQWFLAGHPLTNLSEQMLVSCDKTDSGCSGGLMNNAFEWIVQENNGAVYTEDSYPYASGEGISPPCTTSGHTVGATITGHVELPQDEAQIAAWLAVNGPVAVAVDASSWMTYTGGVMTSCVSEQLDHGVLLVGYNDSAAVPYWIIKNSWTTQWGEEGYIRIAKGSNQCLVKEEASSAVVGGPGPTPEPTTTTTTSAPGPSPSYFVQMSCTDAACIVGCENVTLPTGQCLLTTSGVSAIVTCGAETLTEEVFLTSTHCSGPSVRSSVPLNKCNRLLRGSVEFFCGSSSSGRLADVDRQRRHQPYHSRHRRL
#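 In this qHTS format, compounds are incubated with 1.5 nM cruzain for 15 min at room temperature before 2 uM Z-FR-AMC is added. Release of AMC is followed at 360/450 nm, and progress is taken as the 60 s fluorescence difference.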
# Cruzain noTriton: qHTS Assay for Promiscuous and Specific Inhibitors of Cruzain (without detergent); Cruzipain (Trypanosoma cruzi), P25779; purified cruzain, Z-FR-AMC fluorescence, no detergent; Potency, µM, inactives show max response, negative = inhibition, usual class: inhibitors; actives 2.3% (n = 200,000); AID 1476, 2009;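 further: plate controls were enzyme without inhibitor for no effect and buffer without enzyme for full effect; nearly all actives have a fitted effect of over 40% in size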
#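 Purified cruzain at 1.5 nM, pre-incubated 15 min with compound at room temperature in 100 mM sodium acetate pH 5.5, 5 mM DTT, 0.00005% Triton X-100. Reaction started with 2 uM Z-FR-AMC; AMC fluorescence increase over 60 s gives rate.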
# Numbers without * were called inactive; ? = inconclusive. The call rests on the fitted dose curve; in most records, active means well fitted curve in the direction sought with a large enough effect; inconclusive means small, poorly fitted or top-dose-only effect, or another doubt; inactive means no such curve, though single readings can be large; an effect the other way counts as inactive or inconclusive. Potency means the concentration at half of the fitted maximal effect.
SMILES,Cruzain Triton,Cruzain noTriton
Cc1ccc(CNc2ccc3c(c2)OCO3)cc1,-3%,25µM*
COc1ccccc1-c1nc(SCC(=O)NCc2ccc(C)cc2)c2c(=O)n(C)c(=O)n(C)c2n1,3%,4%
CC1=Nc2cc(C(=O)NCCc3ccc(Cl)cc3)ccc2Sc2c(C)ccc(C)c21,-1%,25µM*
COc1ccc(NC(=O)c2cccn2-c2nnc(N3CCCCC3)s2)cc1,4%,-24%
CN(C)c1ccc(N)cc1,0%,-2%
CCOC(=O)c1cc(-c2ccccc2)sc1NC(=O)C(C)(C)C,1%,-4%
CCN(CC)C(=O)c1sc2c(c1C)c(=O)n(Cc1ccccc1)c(=O)n2Cc1c(C)cc(C)cc1C,-2%,-5%
CC(C)OCCCn1c(SCc2ccccc2C#N)nc2c(sc3ccccc32)c1=O,1%,-1%
COc1ccccc1CNc1ncnc2ccc(-c3cccnc3)cc12,-9%,-10%
COc1ccc(N(CC(=O)N/N=C/c2ccc(-c3ccc([N+](=O)[O-])cc3)o2)S(=O)(=O)c2ccc(C)cc2)cc1Cl,4%,6.3µM*
COc1ccc(C(=O)Nc2cc(C(=O)c3ccccc3)c(C)oc2=O)cc1,13µM*,16µM*
COc1cn(CC(=O)Nc2ccc(F)cc2)c(CN2CCCCC2)cc1=O,3%,-6%
CCc1ccc(NCc2cc3ccc(OC)cc3n(CC(=O)Nc3ccc(C)c(Cl)c3)c2=O)cc1,-3%,25µM*
COc1ccc(-c2noc(N3CCC(C(=O)N4CCN(c5ccccc5F)CC4)CC3)n2)cc1,5%,9%
O=S(=O)(c1ccc2nc(-c3ccco3)c(-c3ccco3)nc2c1)N1CCOCC1,22µM*,1%
CC(Oc1ccc(F)cc1)C(=O)NCC1(N(C)C)CCCCC1 (stereo not drawn),2%,-5%
COc1ccc(-n2c(=O)c(-c3cccs3)nc3cnc(N4CCNCC4)nc32)cc1,-3%,-9%
CCc1ccccc1NC(=O)c1ccc(NCCc2ccccc2)c([N+](=O)[O-])c1,-4%,-4%
COc1ccccc1/C=C/c1nc(C#N)c(NCCc2ccccc2)o1,-7%,16µM*
CC(CCN)(CCN)[N+](=O)[O-],3%,1%
CCOCCCn1c(SCC(=O)Nc2ccccc2OC)nc2c(oc3ccccc32)c1=O,-4%,?
Nc1cccc2c(N)cccc12,-5%,2%
COc1cc2c(cc1NC(=S)NC(=O)/C=C/c1ccc(OC)c(OC)c1)oc1ccccc12,-3%,-25%
NC(=O)CSc1ncc2c(n1)-c1ccccc1N(Cc1ccc(Cl)cc1)S2(=O)=O,3%,-13%
CCN(Cc1nc(-c2ccc(OC)cc2)oc1C)S(=O)(=O)c1ccc(Cl)cc1,-5%,-8%
SMILES,Cruzain Triton,Cruzain noTriton
Cc1cccc(CS(=O)(=O)Cc2ccc(C(=O)NC(C)c3ccccc3)o2)c1 (stereo not drawn),0%,13%
COc1cc(NC(=S)NCCC(c2ccccc2)c2ccccc2)cc(OC)c1,-10%,32µM*
CC1CCN(S(=O)(=O)c2ccc3[nH]ccc3c2)CC1,0%,-1%
COc1ccc(/C=N/N2C(=O)c3ccccc3C2=O)cc1,0%,-2%
CCOC(=O)COc1ccccc1-c1ccno1,?,25µM*
Cc1ccc2scc(N3CCc4ccccc4C3)c(=O)c2c1,-7%,8%
N#Cc1c(-c2ccccc2)cc(-c2ccccc2)nc1SCc1nnc(-c2ccccc2)o1,-1%,5µM*
COc1ccc(Cl)cc1NC(=O)COC(=O)CNC(=O)c1ccc([N+](=O)[O-])c(C)c1,20µM*,?
Cc1ccc(OCCSc2nc3ccc(NC(=O)c4cccs4)cc3s2)cc1,-2%,0%
Cn1cc(S(=O)(=O)CC(=O)Nc2ccc3c(c2)OCCO3)c2ccccc21,8%,1%
COc1ccc2[nH]c(=O)c(CN(Cc3cccs3)C(=S)Nc3cccc(C)c3)cc2c1,-3%,?
Cc1ccc(-c2csc(NC(=S)NC(=O)/C=C/c3ccco3)n2)cc1,1%,?
O=C(NCc1ccco1)c1ccc2c(c1)N(Cc1c(F)cccc1Cl)C(=O)c1ccccc1S2,-3%,?
CC(/C=N\N1CCN(c2ccc(Cl)cc2)CC1)=C\c1ccccc1,-6%,7.9µM*
Cc1c(Cl)cccc1NC(=O)CSc1nc(=O)n(Cc2ccco2)c2c1CCC2,-4%,-3%
O=C(Nc1ccc(Cl)cc1Cl)c1cc(S(=O)(=O)NCc2ccc3c(c2)OCO3)ccc1F,1%,0%
Cc1ccc(Cl)cc1N1CCN(S(=O)(=O)c2ccc3[nH]c4c(c3c2)CCCCC4)CC1,0%,5µM*
Cc1ccccc1Nc1nc(CSc2nnnn2-c2ccccc2)cs1,1%,20µM*
COc1cc(/C=C2/SC(=S)N(CC(=O)Nc3nc4ccccc4s3)C2=O)cc(OC)c1OC,-4%,13µM*
Cc1ccc(OCc2nnc(SCC(=O)Nc3nccs3)n2-c2ccccc2)cc1C,3%,6%
Cc1c(C(=O)NCC2COc3ccccc3O2)oc2ccc(S(=O)(=O)N3CCOCC3)cc12 (stereo not drawn),-3%,10%
Cc1cc(C(=O)COC(=O)CC2Sc3ccccc3NC2=O)c(C)n1-c1ccc(Br)cc1 (stereo not drawn),2%,4µM*
O=C(c1cnccn1)N1CCC2(CC1)CN(Cc1ccccc1)C2,4%,6%
CCNC(=O)c1ccc(NS(=O)(=O)c2ccccc2)cc1,4%,-6%
CC(=O)C1=C(c2ccc(C)cc2)N(C(C)=O)n2c(nnc2-c2ccccc2)S1,-1%,3%
SMILES,Cruzain Triton,Cruzain noTriton
O=c1cc(N2CCN(c3ccccc3F)CC2)[nH]c(=O)n1-c1ccc(Br)cc1,-1%,25µM*
COc1cccc(-c2ccc(C#N)c(SCC(=O)NCCc3cccc(Cl)c3)n2)c1,-4%,32µM*
COc1ccc(C)c2sc(N(Cc3cccnc3)C(=O)c3cccs3)nc12,-5%,?
O=C(CCN1CCc2ccccc2CC1)c1ccc2c(c1)OCCO2,?,16µM*
CCOC(=O)c1c(NC(=O)c2cc3n(n2)C(C(F)(F)F)CC(c2ccccc2)N3)sc(C)c1C (stereo not drawn),-2%,16µM*
CC(C)C[C@@H](CC(=O)N[C@@H](CCCN)CC(=O)N[C@@H]1CCCC[C@H]1C(=O)N[C@H](CC(=O)N[C@@H](CCC(=O)O)CC(=O)O)Cc1ccccc1)NC(=O)[C@@H]1CNCC[C@H]1N,1%,6%
COC(=O)c1c(C)sc(-c2c(-c3ccc4c(c3)OCCO4)[nH]c3c2c(=O)[nH]c(=O)n3C)c1O,-1%,8%
CCc1ccc(-c2nc3c(c(SCc4ccc(F)cc4)n2)Cc2c(CO)cnc(C)c2O3)cc1,-2%,6%
Cc1nn(C(C)(C)C)c(OC(=O)c2ccc3c(c2)OCO3)c1S(=O)(=O)c1ccccc1,-6%,7%
COc1ccc(C2=C(N3CCN(c4cccc(C)c4C)CC3)c3ccccc3C2=O)cc1,-9%,9%
C=CCn1c2ccccc2c2nnc(SC(CC)C(=O)Nc3sc4c(c3C#N)CCCC4)nc21 (stereo not drawn),-4%,25µM*
Cc1cc(C)cc(N2C(=O)CS(=O)(=O)C23C(=O)N(Cc2ccc(F)cc2)c2ccc(C)cc23)c1 (stereo not drawn),-5%,?
COc1ccc(-c2csc(NC(=O)c3ccc(S(=O)(=O)N4CCc5ccccc5C4)cc3)n2)c(OC)c1,-2%,4µM*
